Source: PubChem BioAssay (EPA / NIEHS)
Several values for one entry are separate records, joined by “and”; a condition that tells them apart may be missing. Equal entries are not always repeated. Some structures have more than one record in an assay (separate samples or runs), and their calls can disagree. Activity calls are given as the source filed them. The calls were made as follows: active = hit-call score of the fitted dose curve at least 0.9, where 1 is the maximum; inactive = score below 0.9.

read-out: Pyruvate Dehydrogenase Kinase 4 (PDK4), PDK4 (gene 5166); assay: LTEA_HepaRG_PDK4: Life Technologies and Expression Analysis (LTEA) Assay for Pyruvate Dehydrogenase Kinase 4 (PDK4) using HepaRG (AID 2283525); details: mRNA level, 48 h; actives raise or lower the signal
Outline: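 In this multiplexed human HepaRG expression assay, cells are treated 48 h with test chemicals across an eight-point range starting at 100 uM. PDK4 mRNA changes, normalized to ACTB/GAPDH/POLR2A, are fitted in both directions relative to vehicle.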

SMILES	outcome	AC50
CCOC(=O)C(Cl)Cc1cc(-n2nc(C)n(C(F)F)c2=O)c(F)cc1Cl (stereo unspecified)	inactive	–
CCc1nn(C)c(C(=O)NCc2ccc(C(C)(C)C)cc2)c1Cl	–	0.723 µM (active)
COC(=O)N(OC)c1ccccc1COc1ccn(-c2ccc(Cl)cc2)n1	–	11.3 µM (active)
N#CC(CCc1ccc(Cl)cc1)(Cn1cncn1)c1ccccc1 (stereo unspecified)	inactive	–
CNC(=O)ON=CC(C)(C)SC	inactive	–
CCNc1nc(Cl)nc(NC(C)C)n1	inactive	–
CCON=C(CC)C1=C(O)CC(c2c(C)cc(C)cc2C)CC1=O (stereo unspecified)	inactive	–
CCCC1COC(Cn2cncn2)(c2ccc(Cl)cc2Cl)O1 (stereo unspecified)	–	12.3 µM (active)
CCCCOC(=O)c1ccccc1C(=O)OCCCC	inactive	–
COC(=O)c1ccccc1C(=O)OC	inactive	–
C=CCC1=C(C)C(OC(=O)C2C(C=C(C)C)C2(C)C)CC1=O (stereo unspecified)	inactive	50 µM (active)
COP(N)(=O)SC (stereo unspecified)	inactive	–
O=C(O)COc1nc(Cl)c(Cl)cc1Cl	–	51 µM (active)
COc1ccc(C(c2ccc(OC)cc2)C(Cl)(Cl)Cl)cc1	inactive	–
COC(=O)C=C(C)OP(=O)(OC)OC	inactive	–
CCOc1cc(Oc2ccc(C(F)(F)F)cc2Cl)ccc1[N+](=O)[O-]	inactive	–
CCOC(=O)CC(SP(=S)(OC)OC)C(=O)OCC (stereo unspecified)	inactive	–
CNC(=S)S	inactive	–
CCCN(CCC)c1c([N+](=O)[O-])cc(S(N)(=O)=O)cc1[N+](=O)[O-]	–	92.7 µM (active) and 50 µM (active) and 83.9 µM (active)
CC(C)C1(C)N=C(c2nc3ccccc3cc2C(=O)O)NC1=O (stereo unspecified)	inactive	–
CC(Oc1ccc(Cl)cc1Cl)C(=O)O (stereo unspecified)	–	50 µM (active)
O=C(Nc1ccccc1)Nc1ccnc(Cl)c1	inactive	–
Cc1ccc(-c2c(Cl)nc(C#N)n2S(=O)(=O)N(C)C)cc1	–	50 µM (active)
C#CCOS(=O)OC1CCCCC1Oc1ccc(C(C)(C)C)cc1 (stereo unspecified)	–	50 µM (active)
CCCCC(CC)COC(=O)c1ccccc1C(=O)OCC(CC)CCCC (stereo unspecified)	inactive	–
